PubChem BioAssay AID1159580 (chemical genetic matrix, 2015)
Where “and” joins values, the source holds several entries; their conditions need not be identical. Identical values can stand only once. Hit rate of the full screen: of about 5,500 compounds, about 2,000 (36%) were called active. Inconclusive results (about 18%) are left out. Cut-off read from the data, not from the text of the source: active = normalized growth mostly below about 0.91 (no sharp cut-off); inconclusive = no clear call, values can overlap the other calls; inactive = mostly above about 0.92. The list shows a part of the results.

Test: chemical genetic growth profiling, strain panel (AID 1159580);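 note: tested at 20 µM; growth read once vehicle control cultures reached saturation at 30 °C; 1 = growth at the plate median or of vehicle wells; lower values mean less growth of the strain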
Conditions: S. cerevisiae deletion strains, growth OD

Measured: normalized growth

COc1cc(OC)c2c(=O)c(O)c(-c3ccc(OC)c(OC)c3)oc2c1
active: locus YAL021C, strain ccr4, stronger effect = lower value 0.741 | locus YAL026C, strain drs2, stronger effect = lower value 0.852 | locus YAL030W, strain snc1, stronger effect = lower value 0.904 | locus YBL061C, strain skt5, stronger effect = lower value 0.901 | locus YBR009C, strain hhf1, stronger effect = lower value 0.903 | locus YBR023C, strain chs3, stronger effect = lower value 0.827 | locus YBR229C, strain ROT2, stronger effect = lower value 0.648 | locus YBR231C, strain swc5, stronger effect = lower value 0.77 | locus YBR279W, strain paf1, stronger effect = lower value 0.913 | locus YCL029C, strain bik1, stronger effect = lower value 0.768 | locus YDL035C, strain GPR1, stronger effect = lower value 0.31 | locus YDL074C, strain BRE1, stronger effect = lower value 0.402 | locus YDL101C, strain DUN1, stronger effect = lower value 0.396 | locus YDL134C, strain PPH21, stronger effect = lower value 0.369 | locus YDL192W, strain arf1, stronger effect = lower value 0.719 | locus YDR069C, strain doa4, stronger effect = lower value 0.496 | locus YDR101C, strain arx1, stronger effect = lower value 0.811 | locus YDR162C, strain NBP2, stronger effect = lower value 0.132 | locus YDR297W, strain sur2, stronger effect = lower value 0.841 | locus YDR318W, strain mcm21, stronger effect = lower value 0.788 | locus YDR334W, strain swr1, stronger effect = lower value 0.856 | locus YDR335W, strain msn5, stronger effect = lower value 0.878 | locus YDR388W, stronger effect = lower value 0.844 | locus YDR502C, strain sam2, stronger effect = lower value 0.667 | locus YEL003W, strain gim4, stronger effect = lower value 0.876 | locus YER015W, strain faa2, stronger effect = lower value 0.82 | locus YER111C, strain swi4, stronger effect = lower value 0.835 | locus YER155C, strain BEM2, stronger effect = lower value 0.664 | locus YER167W, strain BCK2, stronger effect = lower value 0.631 | locus YFR010W, strain ubp6, stronger effect = lower value 0.852 | locus YGL173C, strain kem1, stronger effect = lower value 0.78 | locus YGL248W, strain PDE1, stronger effect = lower value 0.46 | locus YGL253W, strain hxk2, stronger effect = lower value 0.889 | locus YGR078C, strain PAC10, stronger effect = lower value 0.591 | locus YGR135W, strain pre9, stronger effect = lower value 0.689 | locus YHR027C, strain rpn1, stronger effect = lower value 0.695 | locus YHR079C, strain IRE1 (second series), stronger effect = lower value 0.77 | locus YHR094C, strain hxt1, stronger effect = lower value 0.864 | locus YHR129C, strain ARP1, stronger effect = lower value 0.589 | locus YHR142W, strain chs7, stronger effect = lower value 0.82 | locus YHR200W, strain rpn10, stronger effect = lower value 0.784 | locus YIL066C, strain RNR3, stronger effect = lower value 0.46 | locus YIL073C, strain SPO22, stronger effect = lower value 0.163 | locus YIL125W, strain kgd1, stronger effect = lower value 0.916 | locus YIR030C, strain dcg1, stronger effect = lower value 0.873 | locus YJL095W, strain BCK1 (second series), stronger effect = lower value 0.921 | locus YJL134W, strain LCB3, stronger effect = lower value 0.608 | locus YJL164C, strain tpk1, stronger effect = lower value 0.758 | locus YJL168C, strain set2, stronger effect = lower value 0.929 | locus YJL187C, strain SWE1 (second series), stronger effect = lower value 0.17 | locus YJR043C, strain POL32, stronger effect = lower value 0.238
inactive: locus YBR021W, strain FUR4, stronger effect = lower value 0.922 | locus YBR171W, strain sec66, stronger effect = lower value 0.942 | locus YCL011C, strain gbp2, stronger effect = lower value 0.916 | locus YCL016C, strain dcc1, stronger effect = lower value 0.934 | locus YCL069W, strain vba3, stronger effect = lower value 0.973 | locus YCR088W, strain abp1, stronger effect = lower value 0.958 | locus YDL005C, strain med2, stronger effect = lower value 0.982 | locus YDL040C, strain nat1, stronger effect = lower value 0.978 | locus YDL185W, strain tfp1, stronger effect = lower value 0.94 | locus YDR001C, strain nth1, stronger effect = lower value 0.964 | locus YDR137W, strain rgp1, stronger effect = lower value 0.904 | locus YDR159W, strain sac3, stronger effect = lower value 0.992 | locus YDR195W, strain ref2 0.984 | locus YDR392W, strain spt3, stronger effect = lower value 0.943 | locus YEL037C, strain rad23, stronger effect = lower value 0.926 | locus YEL061C, strain CIN8 (second series), stronger effect = lower value 0.98 | locus YER016W, strain bim1, stronger effect = lower value 0.942 | locus YER110C, stronger effect = lower value 1.02 | locus YER155C, strain BEM2 (second series), stronger effect = lower value 0.936 | locus YGL078C, strain dbp3, stronger effect = lower value 0.978 | locus YGL167C, strain pmr1, stronger effect = lower value 0.938 | locus YGL227W, strain vid30, stronger effect = lower value 0.986 | locus YGL240W, strain doc1, stronger effect = lower value 0.993 | locus YGR252W, strain gcn5, stronger effect = lower value 0.85 | locus YHR013C, strain ard1, stronger effect = lower value 0.868 | locus YHR030C, strain SLT2, stronger effect = lower value 0.971 | locus YHR079C, strain IRE1, stronger effect = lower value 0.996 | locus YJL092W, strain hpr5, stronger effect = lower value 0.959 | locus YJL115W, strain asf1, stronger effect = lower value 0.973 | locus YJL129C, strain trk1, stronger effect = lower value 1.01 | locus YJL154C, strain vps35, stronger effect = lower value 0.968 | locus YJL166W, strain qcr8, stronger effect = lower value 0.934 | locus YJR066W, strain TOR1, stronger effect = lower value 0.943
0.264 (active) and 0.97 (inactive): locus YJL095W, strain BCK1, stronger effect = lower value
